The results in this text go back to PubChem BioAssay (NCATS).

SMILES strings stand for the structures. Results filed as inconclusive are left out. Where a call stands in place of a potency, no number is given. Activity calls are given as the source filed them. Calls follow the shape of the dose curve; as a rule, active = well fitted inhibition curve with a large enough effect; inconclusive = small, poorly fitted or top-dose-only effect; inactive = flat fitted curve, though single readings scatter.
Potency is read from the fitted curve at half-maximal effect.

The assay in a line: P-glycoprotein substrates identified in KB-8-5-11 adenocarcinoma cell line, qHTS therapeutic library screen (AID 1346987). Also: nearly all actives have a fitted effect of over 65% in size. The settings on record: KB-8-5-11 (P-gp overexpressing) viability, CellTiter-Glo, 72 h; series mostly up to 44.5 µM. The method, boiled down: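 Luminescence from CellTiter-Glo, read 5 min after addition, quantified survival of KB-8-5-11 (P-gp-overexpressing) cells exposed to compounds for 72 h. AC50 was derived from concentration-response curves.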
(In qHTS, concentration-response curves come from the screen itself.)
`C[C@@H]1C[C@@H]([C@@H](O)C(C)(C)O)O[C@H]2C[C@@]3(C)C(=C12)C[C@H](O)[C@H]1[C@@]2(C)CCC(=O)C(C)(C)C2CC[C@@]13C` (some centres undefined): the Potency entry was “inactive”. With `CC(C)C(C(=O)N(C)C(C)C(N)=O)N(C)C(=O)C1CCCN1C(=O)/C=C/C=C/C(O)C(C)O` (centres undefined) the entry was “inactive”. With `COc1cc(/C=C/C(=O)O[C@H]2[C@H](O)[C@@H](CO)O[C@@]2(CO)O[C@H]2O[C@H](CO)[C@@H](O)[C@H](O)[C@H]2O)ccc1O` the entry was “inactive”. With `CC1COC2(OC3CC4C5CC(O[C@@H]6O[C@H](C)[C@@H](O[C@@H]7O[C@@H](C)[C@H](O)[C@@H](O)[C@H]7O)[C@H](O)[C@H]6O)C6CC(O)CCC6(C)C5CCC4(C)C3C2C)C(O)C1` (some centres undefined) the entry was “inactive”; with `C#CCN(Cc1cc2c(=O)[nH]c(C)nc2cc1Br)c1ccc(C(=O)NCc2cccnc2)cc1`, 259 nM (active).

As to `Nc1nc(Nc2ccc(S(N)(=O)=O)cc2)n(C(=S)Nc2c(F)cccc2F)n1`, the Potency was 1160 nM (active). With `Cc1cc2c(c(=O)[nH]1)OC(C(O)CC(C)C)O2` (centres undefined) the entry was “inactive”; with `CC(C)C(N)C(=O)OCCOCn1cnc2c(=O)[nH]c(N)nc21` (centres undefined), “inactive”; with `C[C@H]1CC[C@@]2(OC1)O[C@H]1CC3C4CC[C@H]5C[C@@H](O)[C@H](O)C[C@]5(C)C4=CC(=O)[C@]3(C)[C@H]1[C@@H]2C` (some centres undefined), “inactive”.
